# KCNH2 3.1 block: qHTS for Inhibitors of KCHN2 3.1: Mutant qHTS | 340,000 compounds, 0.95% hits | Potassium voltage-gated channel subfamily H member 2, brain isoform KCNH2 3.1 (human) | U2OS KCNH2 3.1, thallium flux FluxOr; hits give low values | AID 720553, 2013 | activity change, % (tested at about 1.8 µM);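 active means maximum activity change below -70%; inconclusive means maximum activity change from -70% to -50%; inactive means maximum activity change above -50%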;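 further: thallium influx rate constant from kinetic fluorescence after stimulation buffer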
#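 We transduce U2OS cells with the mutant 3.1 virus, culture them overnight, load FluxOr with Red40 quencher for 45 min, then add stimulation buffer and read kinetically for 2 min to derive a normalized rate constant.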
# KCNH2 WT inh: qHTS for Inhibitors of KCHN2 3.1: Wildtype qHTS; 340,000 compounds, 0.37% hits; U2OS, BacMam KCNH2, thallium flux FluxOr; hits give low values; AID 720551, 2013; activity change, % at 1.84 µM; Voltage-gated inwardly rectifying potassium channel KCNH2 (Homo sapiens), Q12809;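 active means maximum activity change below -70%; inconclusive means maximum activity change between -70% and -50%; inactive means maximum activity change above -50%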
#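 U2OS cells were transduced with wild-type KCNH2 virus (2.03 x 10^8 / mL) for 4 h at room temperature, then cultured overnight at 37 C. Thallium flux was read with FluxOr dye. Rate constants were normalized to DMSO controls.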
# KinaseGlo FLuc: Counterscreen for Luciferase (Kinase-Glo TM) Inhibition. Luciferin 4-monooxygenase (Photuris pensylvanica), Q27757. Kinase-Glo luciferase, ATP luminescence, 8 min. Potency, µM (doses to about 38.3 µM), for the others: top-dose activity change, negative = inhibition, hits mostly inhibitors. 200,000 compounds, 0.28% hits. AID 1379, 2008; active means well fitted inhibition curve with a large enough effect; inconclusive means small, poorly fitted or top-dose-only effect; further: potency means the concentration at half of the fitted maximal effect; nearly all actives have a fitted effect of over 60% in size
#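 Kinase-Glo luciferase light output from ATP and luciferin was measured with 10 uM ATP, within the enzyme's linear range. Buffer: 50 mM imidazole pH 7.2, 50 mM KCl, 7 mM MgCl2, 0.01% Tween 20, 0.05% BSA; luminescence read after 8 min at ambient temperature.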
# An asterisk follows results filed as active; ? = inconclusive; nt = no result given; [ ] = another dose, or the depositor's remark. This is a sample that favours compounds with a hit; in the whole collection about 1.2% have one here. On the % scale 0 is the no-effect control and ±100 the full control effect.
SMILES,KCNH2 3.1 block,KCNH2 WT inh,KinaseGlo FLuc
O=C(c1cccs1)N1C[C@@H](O)[C@H](n2cc(-c3ccc(F)cc3)nn2)C[C@@H]1c1ccc(Cl)cc1,-15.0,-9.0,nt
CCOC(=O)C1=CC[C@H]2c3c(c4ccccc4n3C)C[C@H]1N2C,40.9,-1.7,nt
Cc1ccc(-c2nnn(CC(=O)NC(=O)NC3CCCCC3)n2)cc1,-14.2,-15.8,nt
OC(COCc1ccco1)CN1CCN(C(c2ccccc2)c2ccccc2)CC1 (configuration not stated),-104.4*,-76.2*,-2.0%
O=C1c2ccccc2S(=O)(=O)c2cc(C(=O)N3CCC(C(=O)N4CCCCC4)CC3)ccc21,9.5,29.3,nt
O=C(CCCCCBr)N1CCC(CC2CC(c3cccc(Br)c3)=NO2)(C(=O)NCC2CCCCC2)CC1 (configuration not stated),-39.9,-8.4,nt
COc1ccc(NC(=O)CN(C)C(=O)c2cccc(NS(=O)(=O)c3ccc(Br)cc3)c2)cc1,-126.6*,-8.1,nt
O=C(NCCCn1ccnc1)c1cn(-c2ccccc2)nc1-c1ccc(F)cc1,-11.3,33.8,-2.8%
COc1ccc(Cl)cc1NC(=O)CN(C)C(=O)CCNC(=O)c1ccccc1OC,-18.5,5.1,nt
Nc1nc2ccccc2n1C(=O)c1ccc(F)cc1,21.6,-4.1,?
CCCCCCOC(=O)C(C#N)c1nc2ccccc2nc1N1CCCCC1 (configuration not stated),9.1,-4.2,-0.6%
O=C(/C=C/c1ccc(O)cc1)c1c(O)cc(O)cc1O,10.8,17.8,1.7%
O=C(O)c1ccc(S(=O)(=O)c2ccc3c(c2)C(=O)N(c2ccc(Br)cc2)C3=O)cc1,0.4,9.2,nt
Cc1ccc(CSc2ncccc2C(=O)O)cc1,-9.6,-1.7,-4.0%
Cn1cc(C(=O)c2ccc(Cl)cc2Cl)cc1C(=O)N/N=C(\N)COc1ccc(Cl)cc1,-72.6*,9.2,nt
N#C/C(=C/c1ccc(-c2ccccc2)o1)c1nc(-c2cccs2)cs1,-75.9*,-19.9,2.4%
Cc1ccc(C(=O)Nc2nc(-c3ccc4c(c3)OCCO4)cs2)o1,2.5,20.9,nt
O=C(COc1ccccc1)Nc1nccs1,3.1,-5.6,10µM*
O=C(Nc1cnccn1)c1ccncc1,-84.3*,-0.3,-0.8%
CCCCN(C(=O)c1ccc(Cl)cc1)C1CC2CCC(C1)N2C (configuration not stated),-81.6*,5.5,6.5%
COc1ccccc1OCc1ccc(C(=O)Nc2cc(OC)c(OC)c(OC)c2)o1,14.0,-129.1*,nt
CC1CCCC(NC(=O)NC(=O)COC(=O)c2ccc(O)cc2O)C1C (configuration not stated),1.3,-7.6,nt
CCOc1ccc(NC(=O)C2C3C=CC4(O3)C2C(=O)N(Cc2cccnc2)C4C(=O)NC2CCCCC2)cc1 (configuration not stated),-0.1,2.4,nt
COc1cccc2[nH]c3c(Cl)ncnc3c12,0.0,-184.0*,-1.5%
COc1cccc(-c2cc(C(=O)N3CCN(C(=O)c4ccco4)CC3)on2)c1,43.3,5.6,nt
SMILES,KCNH2 3.1 block,KCNH2 WT inh,KinaseGlo FLuc
N#Cc1c(NC(=O)C(F)(F)F)sc2c3c(=O)c4ccccc4c(=O)c=3oc3ccccc3c12,nt,nt,-1.9%[7.66 µM]
COC(=O)c1cc(S(=O)(=O)NCC2CCN(CCc3ccc(OC)cc3)CC2)c[nH]1,19.9,-1.0,nt
O=C1C=C(CCc2ccccc2)CCC1,-3.1,-2.9,nt
COc1ccc2nc(NC(=O)Nc3ccccc3OC)sc2c1,-6.6,4.5,nt
C#CCN(C[C@@H]1[C@@H](OC(=O)NCc2ccccc2F)[C@@H](OC(=O)NCc2ccccc2F)CN(C(=O)OC(C)C)N1C(=O)OC(C)C)S(=O)(=O)c1ccc(C)cc1,9.4,7.7,nt
COCC(=O)N1CCC[C@@]2(CCN(C(=O)Nc3cccc(C#N)c3)C2)C1,nt,nt,-0.6%
CN(C)c1ccc(/C=N/NC(=O)c2ccccc2)cc1,nt,-16.1,?
N=c1c(C(=O)NCc2ccco2)cc2c(=O)n3ccccc3nc2n1Cc1ccc(Cl)cc1,-79.9*,-44.5,-1.6%
C[C@@H]1CN([C@@H](C)CO)C(=O)CCCn2nncc2CO[C@H]1CN(C)Cc1cccnc1,0.8,-1.0,nt
Cc1cccc(C)c1NC(=S)N/N=C1\CC2CC=CC12 (configuration not stated),-131.2*,7.1,5.8%
O=CN1CCN(C[C@H](O)CN2CCCCC2)CC1,nt,nt,0.3%[7.66 µM]
O=C(N/N=C1\CCCc2ccccc21)c1ccccc1Cl,1.0,-4.2,-3.2%

# Screening data deposited in PubChem by National Center for Advancing Translational Sciences (NCATS).
